Test results as given in the supplement of paper PMC6555819.

test system: RARg:RXRa (NR concentration 270 nM, RXRa partner concentration 90 nM); experiment: PBM binding z-score (relative to random genomic background probes); higher = stronger binding; sequences stand for … in GC…GCGATTGACAGCGTAGAATGAAGG
In short: (§1)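 Probes were double-stranded and carried 34-nt variable regions with direct-repeat seeds, single-nucleotide variants, half-site ablations and random human genomic background sequences, printed on custom Agilent 4×180K protein-binding microarrays. Arrays were incubated 1 h with ligand-free nuclear receptor dimers in PBS pH 7.4, 2% milk, 0.02% Triton X-100, 1 mM DTT, 0.2 mg/mL BSA and 0.4 mg/ml salmon testes DNA. Antibodies against each partner (one per run) detected binding, and scanned fluorescence was regression-normalized. Binding z-scores use the random background probes as reference.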

First: ATCGAAAGGACGAAGGTGAGTATACCCACCCGAA
Second: ATCTTTAGGTAACAAGTTCAGTGAAAGAGAGGAC
The PBM binding z-score of the first is lower: 1.11 for the first, 1.56 for the second.

First: CGTACTGGGCCATTCAGAGGTCATTGATCATATG
Second: CGTCCAAGGTCAAAGATCAGTGAAGAGATGACGG
The PBM binding z-score of the first is lower: 4.62 for the first, 6.12 for the second.

First: CGTGCTAGGTCAATGGTCAGCTAAAGCAGCTCGC
Second: TAGCCTAGGTCATTGGGCCAGAATAGTACGCATC
The PBM binding z-score of the first is lower: 3.8 for the first, 4.03 for the second.

First: TCGAGTAGGTTAGGGGCATGCAGAATGGCGTCGA
Second: TGTCAAAGTTCAAAGGTAACGTGAGTATCCACAC
The PBM binding z-score of the first is lower: 0.351 for the first, 6.45 for the second.

First: AGAATCAGGTTATACGTAGATCAGGGAAGAAAGT
Second: CCTATTGGGCCATTCAGAGGTCATTGATCATATG
The PBM binding z-score of the first is lower: 0.789 for the first, 4.69 for the second.

Going from ACAGACAGGTGAGTGAAGGTAACTCCGCTGGACG to CCGACTGGGGCATAATGTTACCATAAGCCAGCCC, the PBM binding z-score falls from 0.0663 to 0.0195.

Going from TAGCCTAGGACATTGGGCCAGTATAGTACGCATC to CGAACTAGGTTATTGACAGGACAGTGAATAGTAA, the PBM binding z-score rises from -0.0558 to 1.04.

Compared with TCTGCTAGGTTAACGATGGTCAGCTAATCTGCTA, CCTGCTAGGTCAATGGTCAGCTACAGCAGCTCGC is higher in PBM binding z-score: 0.561 for the first, 3.82 for the second.

Going from CGTCCAAGGTTAGCAGGTCAGTGAAAGCGACGTG to GGAACGAGGGCAAATTTGATAGCATCTGTCGACG, the PBM binding z-score falls from 2.7 to 1.06.

Going from AGCTCTAGGTAACAAGTTCAGTGAAAGAGAGGAC to GATCCAGGGTCAAGGCCAGAGTACGCGTATTGAT, the PBM binding z-score rises from 1.12 to 5.58.

Compared with ATCTCTAGGTAAGTCTCAGTTCAGTGAAGAACGC, CAGCCTAGGTCTGGGCCAGTATAGGAGGAACGTT is lower in PBM binding z-score: 0.158 for the first, -0.501 for the second.

Compared with GCGACTGGGGCATCAGCATGTTACCATAACTTAA, GGTTACGGGTCAAAGGTTATAGCATGAATAGAAT is higher in PBM binding z-score: 0.263 for the first, 6.91 for the second.

Going from CCGACTGGGGCAAAGGTTACTATACTCAGTACGA to CGTCCAAGGTCTGCAGGTCAGTGAAAGCGACGTG, the PBM binding z-score falls from 2.75 to 1.26.

First: TATACAGGGTCAACGGCCAGAGTACGAATGTCGA
Second: ACAGACAGGAGATGAAGGTAACTCAGGCTATCAT
The PBM binding z-score of the first is higher: 5.83 for the first, 0.0751 for the second.

Compared with CCTTCCGGGTCACTGACAGGTTATAGCATTTGGA, CCTACCGGGCCAAGGTCATTGATCAGTCAAAGCA is lower in PBM binding z-score: 5.65 for the first, 3.89 for the second.

Going from CGTCCAAGGTCACTGCTAGGTCAGTGAAAGCATT to TCGAGTAGGTTAGTCGGGGCATTCACCCAACATA, the PBM binding z-score falls from 7.45 to 0.0959.

First: ATCTCTAGGTGAGACTCAGTTCAGTGAAGAACGC
Second: CGTCCAAGTTCAAGGTCAGTGAAAGAGACTCGAA
The PBM binding z-score of the first is lower: 0.527 for the first, 4.76 for the second.

First: CTCGAAAGATCGGTTGAGGTGAGTATACGGATAA
Second: CAAACTAGGTCACGAAAGGTCATAGTCGAATGAC
The PBM binding z-score of the first is lower: -0.00103 for the first, 7.6 for the second.

Going from ACTAGCAGGCCAATTTTGGGTCACTCAAACAAAG to CAGCCCAGGTCAGGGCCAGTATAGGAGGAACGTT, the PBM binding z-score rises from 1.59 to 3.15.

First: ATCGAAAGGTCGCGAGGTGAGTATACAGAAAGGC
Second: CCAGACAGGTGTAAGGTAACTCAGTCTGGTACGC
The PBM binding z-score of the first is higher: 5.11 for the first, -0.0982 for the second.

test system: RARg homodimer (NR concentration 270 nM); experiment: as above
In short: as §1

Compared with ATCGAAAGGACGAAGGTGAGTATACCCACCCGAA, ATCTTTAGGTAACAAGTTCAGTGAAAGAGAGGAC is higher in PBM binding z-score: 1.26 for the first, 1.48 for the second.

First: CGTACTGGGCCATTCAGAGGTCATTGATCATATG
Second: CGTCCAAGGTCAAAGATCAGTGAAGAGATGACGG
The PBM binding z-score of the first is lower: 3.63 for the first, 6.48 for the second.

Compared with CGTGCTAGGTCAATGGTCAGCTAAAGCAGCTCGC, TAGCCTAGGTCATTGGGCCAGAATAGTACGCATC is lower in PBM binding z-score: 4.95 for the first, 4.07 for the second.

Going from TCGAGTAGGTTAGGGGCATGCAGAATGGCGTCGA to TGTCAAAGTTCAAAGGTAACGTGAGTATCCACAC, the PBM binding z-score rises from 0.462 to 6.06.

Compared with AGAATCAGGTTATACGTAGATCAGGGAAGAAAGT, CCTATTGGGCCATTCAGAGGTCATTGATCATATG is higher in PBM binding z-score: 0.919 for the first, 3.34 for the second.

First: ACAGACAGGTGAGTGAAGGTAACTCCGCTGGACG
Second: CCGACTGGGGCATAATGTTACCATAAGCCAGCCC
The PBM binding z-score of the first is lower: 0.259 for the first, 0.3 for the second.

First: TAGCCTAGGACATTGGGCCAGTATAGTACGCATC
Second: CGAACTAGGTTATTGACAGGACAGTGAATAGTAA
The PBM binding z-score of the first is lower: 0.0958 for the first, 0.618 for the second.

Compared with TCTGCTAGGTTAACGATGGTCAGCTAATCTGCTA, CCTGCTAGGTCAATGGTCAGCTACAGCAGCTCGC is higher in PBM binding z-score: 0.688 for the first, 4.13 for the second.

First: CGTCCAAGGTTAGCAGGTCAGTGAAAGCGACGTG
Second: GGAACGAGGGCAAATTTGATAGCATCTGTCGACG
The PBM binding z-score of the first is higher: 2.6 for the first, 1.73 for the second.

Going from AGCTCTAGGTAACAAGTTCAGTGAAAGAGAGGAC to GATCCAGGGTCAAGGCCAGAGTACGCGTATTGAT, the PBM binding z-score rises from 1.23 to 5.08.

Compared with ATCTCTAGGTAAGTCTCAGTTCAGTGAAGAACGC, CAGCCTAGGTCTGGGCCAGTATAGGAGGAACGTT is lower in PBM binding z-score: 0.271 for the first, -0.44 for the second.

Going from GCGACTGGGGCATCAGCATGTTACCATAACTTAA to GGTTACGGGTCAAAGGTTATAGCATGAATAGAAT, the PBM binding z-score rises from 0.143 to 4.71.

Compared with CCGACTGGGGCAAAGGTTACTATACTCAGTACGA, CGTCCAAGGTCTGCAGGTCAGTGAAAGCGACGTG is higher in PBM binding z-score: 1.37 for the first, 1.8 for the second.

First: TATACAGGGTCAACGGCCAGAGTACGAATGTCGA
Second: ACAGACAGGAGATGAAGGTAACTCAGGCTATCAT
The PBM binding z-score of the first is higher: 5.47 for the first, 0.419 for the second.

Going from CCTTCCGGGTCACTGACAGGTTATAGCATTTGGA to CCTACCGGGCCAAGGTCATTGATCAGTCAAAGCA, the PBM binding z-score falls from 4.44 to 3.32.

First: CGTCCAAGGTCACTGCTAGGTCAGTGAAAGCATT
Second: TCGAGTAGGTTAGTCGGGGCATTCACCCAACATA
The PBM binding z-score of the first is higher: 7.04 for the first, -0.000869 for the second.

Going from ATCTCTAGGTGAGACTCAGTTCAGTGAAGAACGC to CGTCCAAGTTCAAGGTCAGTGAAAGAGACTCGAA, the PBM binding z-score rises from 0.376 to 5.33.

Going from CTCGAAAGATCGGTTGAGGTGAGTATACGGATAA to CAAACTAGGTCACGAAAGGTCATAGTCGAATGAC, the PBM binding z-score rises from -0.0275 to 8.4.

Going from ACTAGCAGGCCAATTTTGGGTCACTCAAACAAAG to CAGCCCAGGTCAGGGCCAGTATAGGAGGAACGTT, the PBM binding z-score rises from 1.25 to 3.67.

Going from ATCGAAAGGTCGCGAGGTGAGTATACAGAAAGGC to CCAGACAGGTGTAAGGTAACTCAGTCTGGTACGC, the PBM binding z-score falls from 4.94 to -0.292.
